FMDV antiviral = Primary qHTS Assay for Foot and Mouth Disease Virus Antivirals against NCGC Sytravon and CBC Compound Libraries: Firefly Luciferase Signal | 0.23% of 120,000 active | Potency, µM (titrated, usually from 57.5 µM), inactives show at the highest dose activity change, negative = inhibition, most hits filed as inhibitors | FMDV antiviral cell assay, firefly luciferase signal | AID 1745856, 2022; note: nearly all actives have a fitted effect of over 60% in size
FMDV Renilla = Primary qHTS Assay for Foot and Mouth Disease Virus Antivirals against NCGC Sytravon and CBC Compound Libraries: Renilla Luciferase Signal. FMDV replicon cells, Renilla luciferase signal. Potency, µM (highest dose often 57.5 µM), without a hit: at the highest dose activity change, negative = inhibition, actives largely listed as inhibitors. 0.32% of 120,000 active. AID 1745857, 2022; note: nearly all actives have a fitted effect of over 55% in size
Numbers without * were called inactive; ? = inconclusive; [ ] = dose if it differs, or a comment. Only some compounds are listed: those with a hit (about 0.51% of all), similar ones and a draw of the others. Calls come from the whole dose curve. % is set by controls: 0 for no effect and ±100 for the full control effect; potency is the fitted concentration of half-maximal effect.

SMILES	FMDV antiviral	FMDV Renilla
CCCNC(=O)NC(=O)CSc1nc2ccccc2c(=O)n1CC	65%	38%
Cc1cn2c(=O)c(S(=O)(=O)Nc3ccc(Br)cc3)c(C)nc2s1	-5%	0%
COc1ccc(CNC(=O)c2nccnc2N)cc1	28%	-19%
CC1(C)O[C@H]2[C@@H](O1)[C@@H](C(=O)O)O[C@@H]1OC(C)(C)O[C@@H]12	18%	2%
Cc1ccc(-c2cc(C(=O)NN=C3CCCC3)c3ccccc3n2)s1	36%	-2%
CC(C)C[C@H](NC(=O)c1ccc2nc(-n3cccc3)sc2c1)C(=O)NCc1ccncc1	-1%	6%
Cc1cc(N2CCOCC2)nc(Nc2ccc(NC(=O)CCc3ccccc3)cc2)n1	5µM*	4µM*
Cc1sc(NC(=O)CC(C)C)c(C#N)c1C	0%	23%
O=[N+]([O-])c1ccc(N/N=C/c2c[nH]c3ccccc23)c(S(=O)(=O)Nc2ccc(Cl)cc2)c1	25µM*	-93%
CC(C)NC(=O)c1cccc2c1CCCN2Cc1nc(-c2cccc(Cl)c2)no1	?	25µM*
CCN(Cc1cccs1)C(=O)CCl	-8%	-13%
C[C@@H](O[C@H]1OCCN(Cc2n[nH]c(=O)[nH]2)[C@H]1c1ccc(F)cc1)c1cc(C(F)(F)F)cc(C(F)(F)F)c1	?	32µM*
C[N+](C)(CC(=O)O)C[Si](C)(C)C	10%	13%
COc1cc(C=O)ccc1O	-1%	2%
Cc1ccc(-n2nnc(C(=O)N(C)c3ccccc3)c2C)cc1Cl	0%	-2%
Cn1c(=O)c2c(ncn2CC(=O)OCc2cccc3ccccc23)n(C)c1=O	9%	-3%
Cc1ccc2[nH]c(C)c(/C=C/c3cc[n+](C)cc3)c2c1	13µM*	11µM*
CCCn1c(CN(C)Cc2ccccc2)nc2c1c(=O)n(C)c(=O)n2C	35µM*	?
CCN1CCN(CCOc2ccc3c(=O)c(-c4ccc(Cl)cc4)coc3c2)CC1	-9%	18µM*
Cn1c(=O)c2c(ncn2Cc2cccc3ccccc23)n(C)c1=O	?	5.6µM*
COC(=O)c1ccc(CO/N=C/c2ccc(OCc3ccc(Cl)cc3)c(OC)c2)cc1	252%	4%
CCCCS(=O)(=O)CCSCCS(=O)(=O)CCCC	8%	2%
O=S(=O)(Nc1nc2ccccc2nc1Nc1ccccc1)c1ccc(Cl)s1	4.5µM*	?
Cc1ccc(OCC(=O)Nc2nnc(SCc3cc(=O)c4ccccc4[nH]3)s2)cc1	-1%	-8%
CCc1ccc(-c2nc(SCC(=O)N3CCCC3c3ccc4c(c3)OCCCO4)n[nH]2)cc1 (stereo not given)	?	28µM*
SMILES	FMDV antiviral	FMDV Renilla
Cc1ccc(CNC(=O)CCNS(=O)(=O)c2c(C)[nH]c(C)c2C(=O)N2CCCC2)cc1	-2%	14%
COc1cc(C2C(C(=O)OC(C)C)=C(C)Nc3nc4ccccc4n32)cc(OC)c1O (stereo not given)	9%	-8%
CCn1c(SCc2ccc(F)cc2Cl)nnc1-c1cnccn1	6%	-4%
O/N=C1\CCCc2c1[nH]c1ccc(OCc3ccccc3)cc21	0%	22%
Cc1ccc(CN(C(=O)CC23CC4CC(CC(O)(C4)C2)C3)C2CC2)o1	-1%	5%
CCN(CC)c1ccc(NC(=O)c2sc3nc4c(cc3c2N)CN(C)CC4)cc1	23%	4%
Cn1c(=O)c2c(ncn2CC(=O)N2CCN(C(c3ccccc3)c3ccccc3)CC2)n(C)c1=O	-2%	-9%
O=C1c2c(O)ccc(O)c2C(=O)c2c(NCCNCCO)ccc(NCCNCCO)c21	28µM*	?
CCc1nc(NCc2ccncc2)c(C#N)c2c1CCCC2	7.1µM*	?
CCCOc1ccc(-c2nc(C#N)c(NCc3ccccc3Cl)o2)cc1	2%	14%
C=CCOc1cccc(NC(=O)c2ccncc2)c1	33%	11%
O=C(COc1ccc(Cl)cc1)N(CCCN1CCOCC1)c1nc2ccccc2s1	0%	-3%
O=C(O)CCCN1CCCCCC1	8%	-6%
CC(=O)N1c2c(cc(Br)cc2S(=O)(=O)Nc2ccc(OC(F)(F)F)cc2)CC1C (stereo not given)	?	190%
O=[N+]([O-])c1ccccc1/C=N/Nc1ccc(S(=O)(=O)Nc2cccc(Cl)c2)cc1[N+](=O)[O-]	11µM*	-77%
CCC(C)[C@H](NC(=O)C1CCC(Cn2nnc3ccccc3c2=O)CC1)C(=O)O (stereo not given in full)	30%	-2%
COc1cc(CNC(=O)c2ccc3nc(CCc4ccccc4)oc3c2)cc(OC)c1OC	-24%	15%
O=c1c2ccccc2nc(/C=C/c2cccc3ccccc23)n1-c1ccccc1Cl	?	25µM*

Screening results deposited in PubChem BioAssay by National Center for Advancing Translational Sciences (NCATS).
